Screen size: about 69,000 compounds; about 420 (0.61%) showed an effect of 50% or more. Only a selection was taken, and strong results are over-represented in it overall.
target: T1, Histidine--tRNA ligase (Leishmania infantum) (UniProt A4I591); experiment: Leishmania infantum Histidine tRNA synthetase (LdHisRS); assay type: functional; design: scale not given: in the data most compounds retested in dose-response had high values; settings: 30 µM
T1 sequence (whole entry): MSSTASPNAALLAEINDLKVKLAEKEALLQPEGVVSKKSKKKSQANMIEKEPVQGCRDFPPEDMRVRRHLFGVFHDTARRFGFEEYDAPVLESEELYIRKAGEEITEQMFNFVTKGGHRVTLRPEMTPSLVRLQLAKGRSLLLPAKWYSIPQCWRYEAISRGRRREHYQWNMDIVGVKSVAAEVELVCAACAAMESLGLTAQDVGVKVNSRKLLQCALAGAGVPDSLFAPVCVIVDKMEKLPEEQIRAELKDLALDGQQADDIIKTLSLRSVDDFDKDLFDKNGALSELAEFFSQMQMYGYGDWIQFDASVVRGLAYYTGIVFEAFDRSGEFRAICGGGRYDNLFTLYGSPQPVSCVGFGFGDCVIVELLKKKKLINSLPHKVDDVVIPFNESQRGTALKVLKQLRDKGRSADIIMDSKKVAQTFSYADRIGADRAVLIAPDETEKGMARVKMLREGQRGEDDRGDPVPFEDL

Structure (SMILES) | Percent Effect
Cn1cc(NC(=O)N2CCC(CN3CCCC3)CC2)ccc1=O | 6.38%
COc1cc(N2C[C@@H]3COC[C@]3(C(=O)NCc3ccccn3)C2)ncn1 | 5.26%
O=C(NCc1ccco1)[C@H]1COC[C@H]2CN(Cc3ccccn3)C[C@H]21 | 14%
CN(C)CCn1c(=O)oc2ccc(NC(=O)N3CCCCCC3)cc21 | 59.8%
c1ccc(-n2cc(CNCC3CCCN3c3cccnn3)nn2)cc1 (stereo not given) | 6.14%
O=C1N(c2ccccc2)C[C@H]2CN(C3CCC3)CCN12 | 22.2%
CC(C)CN1C[C@@H]2OCC(=O)N(c3ccccc3)[C@@H]2C1 | 21.6%
CC(C)N1CCN2C(=O)N(C3CCCCC3)C[C@H]2C1 | 18.9%
O=C(CCc1n[nH]c2c1CCCC2)N1C[C@@H]2CC[C@H](C1)N(CC1CC1)C2 | 56.5%
O=C1NCC2(CCCN(C(=O)Cn3nc4ccccc4n3)CC2)O1 (stereo not given) | 6.45%
O=C(c1ccco1)N1CC[C@H]2[C@H]1CCN2CC1CCOCC1 | 6.57%
COc1ccc(-n2c(CCC(=O)O)nc3ccccc32)cc1CO | 60%
CC(C)c1nnc(N2C[C@@H]3CC[C@H](C2)N(CC2CCC2)C3)s1 | 19.1%
Cc1nnc(NC(=O)NCc2ccoc2)s1 | 7.69%
O=C(c1cnccn1)N1C[C@@H]2OCC(=O)N(CC3CCCCC3)[C@@H]2C1 | 25%
CN1CCN(C(=O)[C@H]2CC[C@@H]3[C@@H](CCN3Cc3nccs3)O2)CC1 | -10.1%
CC(=O)N1CCN(C(=O)C(C)Nc2ccc3ncsc3c2)CC1 (stereo not given) | 28.9%
CC(C)CC(=O)N1CC[C@H]2N(C)CC[C@@]2(C(=O)Nc2cccnc2)CC1 | 11.7%
O=C(c1ncccn1)N1C[C@@H]2COC[C@]2(c2nnc(C3CC3)o2)C1 | 20.6%
CC(C(=O)Nc1ccnn1C(C)C)N1CCc2nn(C)c(=O)cc2C1 (stereo not given) | 25%
O=C(c1cscn1)N1C[C@H](OCc2cccnc2)[C@H]2COC[C@H]21 | 9.72%
CCCc1nc(CNC2(c3nccs3)CCCC2)cs1 | 15.1%
Cc1n[nH]c(C)c1CN1CC[C@@H]2[C@@H](CCC(=O)N2CCc2c[nH]cn2)C1 | 19.4%
CC(C)(CN)NS(=O)(=O)c1cccc(F)c1F | 11.8%

Structure (SMILES) | Percent Effect
CN1CCN(S(=O)(=O)c2ccc(Sc3nccn3C)nc2)CC1 | -3.37%
CCCn1nc2c(cc1=O)CN(CCCN1CCCC1=O)CC2 | 52.4%
COCCN1CCCn2cnc(CNC(=O)N(C)C)c2C1 | 9.4%
CNc1nc2c(s1)C(c1c(Cl)cccc1Cl)CC(=O)N2 (stereo not given) | 74.3%
CC(C)c1nc2cc(NC(=O)Cn3ccccc3=O)ccc2o1 | 12%
Cc1ccc(CN2CCN(Cc3nccn3C)[C@H]3CS(=O)(=O)C[C@H]32)o1 | 16.8%
FC1(F)CCN(Cc2cccnc2)CC12CCN(c1ccccn1)C2 (stereo not given) | 19.6%
CC(C)c1cc(N2CCC(C(C)N3CCCC3)CC2)n2nccc2n1 (stereo not given) | 69.4%
CN1C[C@@H]2CC[C@H](CC1=O)N2C(=O)c1cc2ccccc2[nH]c1=O | 19.5%
CC(C)=CCN1CCN(C(=O)c2snnc2C)[C@H]2CS(=O)(=O)C[C@H]21 | 5%
CN(C)CCNC(=O)C1Cc2nc(-c3ccccc3)sc2N1CC1CC1 (stereo not given) | 20.8%
CSc1ccc(C(CN)N2CCc3sccc3C2)cc1 (stereo not given) | 71.4%
CCc1ccc2c(C3CN(C(C)=O)C3)ncn2c1 | 17.6%
Cc1cc(C(=O)NCC(C)C)c2c(C3CCCN3)noc2n1 (stereo not given) | 4.14%
Cc1cc(=O)n(C)cc1NC(=O)Cc1cccc(F)c1 | 68.5%
CCCn1nc2c(cc1=O)CN(c1ncnc3ccsc13)CC2 | 83.8%
CN1C[C@@H](F)[C@@H](OCc2nc3ccc(C#N)cc3[nH]2)C1 | 25%
O=C(Cc1ccncc1)N1C[C@@H]2CC[C@H](C1)N(Cc1ccccc1)C2=O | 6.56%
CNC(=O)[C@@]12CCO[C@@H]1CCN(S(=O)(=O)c1ccccc1C)C2 | 5%
CCOc1ccc2nc(CN3CCC(CNC(C)=O)C3)ccc2c1 (stereo not given) | 37.3%
O=C(CSc1ccccc1)N1C[C@H]2CC[C@@H]1CN(Cc1ccncc1)C2 | 12.9%
O=C1CCCC2=C1C(c1cccc(F)c1F)Nc1nonc1N2 (stereo not given) | 6.25%
CCCn1nc2c(cc1=O)CN(Cc1ccccn1)CC2 | 75.8%
CN1CCN(Cc2nnc(C3CCN(C4CCCCC4)CC3)n2C)CC1 | 13.2%

Structure (SMILES) | Percent Effect
COCc1nc2cc(NCc3cc[nH]n3)ccc2o1 | 106%
CC(C)NC(=O)[C@@H]1C[C@@H]2CCN(Cc3ccoc3)C[C@H]2O1 | 17.3%
CCCS(=O)(=O)N1C[C@@H](c2nc(C)no2)C[C@H]2OCC[C@H]21 | 11.7%
O=C(C1CCOCC1)N1C[C@H]2C[C@H](OCc3ccccc3)C[C@H]2C1 | 12.9%
CNC(=O)[C@@H]1COC[C@H]2CN(C(=O)c3ccc(C)c(F)c3)C[C@H]21 | 12.3%
CCO[C@H]1CN(CC2CCOCC2)[C@@H]2CCCO[C@H]12 | 7.92%
O=C(c1ccoc1)N1C[C@@H]2OCCN(c3ncccn3)[C@@H]2C1 | 15.3%
Cn1nc2c(cc1=O)CN(CC(=O)Nc1nccs1)CC2 | 48.2%
O=C(CC1CCCC1)Nc1ccc(-n2cc(Br)cn2)nc1 | 10.5%
CCN1CC[C@@]2(C(=O)N3CCCC3)CCN(S(C)(=O)=O)CC[C@@H]12 | 21.4%
CC(=O)N1CCO[C@@H]2CN(Cc3cccc(Cl)c3)C[C@@H]2C1 | 15.3%
Cc1[nH]ccc1C(=O)N1C[C@H]2CC[C@@H]1CN(S(=O)(=O)N(C)C)C2 | 16.1%
COCc1nc2cc(NCc3ccc(C)o3)ccc2o1 | 102%
Cc1nnc(N2CC[C@H]3O[C@H](C(=O)NCc4ccccn4)CC[C@H]32)s1 | 20%
COc1ccc(NC(=O)N(C)Cc2ccco2)cn1 | 16%
O=c1c2cnc(N3CCOCC3)nc2ccn1-c1ccccc1 | 50%
CC/N=c1/c(NC(=O)NCCOC)c(O)oc2ccccc12 | 12.4%
CCS(=O)(=O)c1cccc(C(=O)Nc2cccc3c2C(=O)N(C)C3=O)c1 | 21.5%
Cn1ccnc1Sc1ccc(S(N)(=O)=O)cn1 | 10.3%
c1cc(CN2CC[C@@H]3[C@@H](CO[C@H]3CN3CCOCC3)C2)cs1 | 18.1%
CC(C(=O)Nc1ccc(Cl)cn1)N1CCc2nn(C)c(=O)cc2C1 (stereo not given) | 102%
Cc1ccc(CN2CC[C@H]3C(=O)N(Cc4cccnc4)CCO[C@H]3C2)o1 | 5.88%

— ChEMBL document CHEMBL3988442, “University of Dundee, Small-Polar-MMV Screening Library” (2021)
